The values below come from PubChem BioAssay AID1457 (National Center for Advancing Translational Sciences (NCATS), 2008).

Hit rate of the full screen: of about 210,000 compounds, about 730 (0.35%) were called active. Where a call stands in place of a potency, no number is given. About 1% were inconclusive and are not listed. Calls follow the shape of the dose curve; as a rule, active = well fitted inhibition curve with a large enough effect; inconclusive = small, poorly fitted or top-dose-only effect; inactive = no such curve, though single readings can be large or run the other way. The sample as a whole holds a higher share of actives than the screen did.
Potency is read from the fitted curve at half-maximal effect.

The assay can be described thus: qHTS Assay for Identifying the Cell-Membrane Permeable IMPase Inhibitors: Potentiation with Lithium.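 Also: IP1 builds up when IMPase is blocked and the TR-FRET signal falls; nearly all actives have a fitted effect of over 50% in size.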 The note with it: CHO-M1 cells, IP1 TR-FRET (IP-One), carbachol + lithium; series mostly up to 59.4 µM. The text has this:
NIH Chemical Genomics Center [NCGC]
NIH Molecular Libraries Probe Production centers Network [MLPCN]
Assay Submitter (PI): Wei Zheng
Lithium has been widely used for the treatment of bipolar disorder. But lithium has a narrow therapeutic index and it can cause side effects such as thirst, weight gain, tremor, polyuria and memory problems. Although the mechanism for lithium action in treatment of bipolar disorder is still not fully understood, inhibition of inositol monophosphatase (IMPase) and the subsequent depletion of the inositol pool in living cells have been implicated as the primary therapeutic benefit of lithium therapy. Therefore, a selective IMPase inhibitor with reduced side effects might be a good drug candidate to replace lithium for the treatment of bipolar disorder. Several IMPase inhibitors have been discovered previously. However, they are not suitable for therapeutic use because of their poor cell membrane penetrability or oral bioavailability; the development of new cell-permeable IMPase inhibitors is needed.
IMPase catalyzes the hydrolysis of inositol-1-phosphate (IP1) to release free inositol. Binding of an agonist to a Gq coupled GPCR results in the activation of PLC, which hydrolyzes the PIP2 to form inositol-1,4,5-trisphosphate (IP3) and diacyl glycerol (DAG). While DAG activates protein kinase C (PKC), IP3 triggers the elevation of intracellular free Ca2+. The IP3 is very rapidly inactivated by hydrolysis to IP2, IP1 and then inositol by a series of enzymes including IMPase. Free inositols are used for synthesis of PI and thus start another inositol cycle.
To identify new cell-permeable IMPase inhibitors, we developed a cell-based IMPase assay in which the cytosolic IP1 is measured by a time-resolved fluorescence resonance energy transfer (TR-FRET) assay. In this assay, an IP1 specific antibody is used to detect the labeled IP1 tracer. When the cell lysate contains the elevated IP1 due to the inhibition of IMPase, the TR-FRET between the labeled antibody and IP1 tracer is disrupted resulting in a reduction in the total signal. Since the TR-FRET is used, this cell-based assay is a homogenous assay without cell wash and medium change that is suitable for assay miniaturization and HTS. In this particular assay, a small amount of lithium is added to potentiate the response of weak activators.
NCGC Assay Protocol Summary:
A Chinese hamster ovary (CHO) cell line stably expressing the M1 receptor (CHO-M1) was obtained from ATCC and maintained in F-12 Kaighn's media (Invitrogen, Carlsbad, CA) supplemented with 10 % FBS, 100 units/ml penicillin, 100 ug/ml streptomycin and 250 ug/ml geneticin at 37C, 5% CO2 in a humidified atmosphere. Before the assay, aliquots of cells were frozen and stored at -135C. The assay was performed in 1536-well format. Data are reported for both the ratio of the two emission wavelengths, and also for the component 'donor' channel, Em2=620. […] AC50 values were determined from concentration-response data modeled with the standard Hill equation.
(1) Frozen CHO-M1 cells were thaw, washed once with fresh media and resuspended in F12K media containing 10% FBS, 100 units/ml penicillin and 100 ug/ml streptomycin. Cells were plated at 4ul/well (2000 cells) in white, tissue culture treated 1536-well plates, and then cultured at 37C, 5 % CO2 for 16 to 30 hours.
(2) Add 23 nl/well of compound in DMSO solution. The final titration for each compound was between 0.6 nM and 46 uM.
(4) Incubation at 37C, 5 % CO2 for 30 min.
(5) Add 1 ul/well of d2-conjugated IP1 (d2-IP1) and 1 ul/well of Eu+ cryptate conjugated anti-IP1 antibody (Eu+-Ab) prepared in the cell lysis buffer, both from the IP-One kit (Cisbio, MA).
(6) Incubate at room temperature for 10 minutes.
(7) Detect the assay plate (Ex = 320, Em1 =665 and Em2 620) in a ViewLux plate reader.
As to `CC(Nc1oc(-c2ccccc2)nc1-c1ccccc1)c1ccccc1` (configuration not stated), the Potency result is “inactive”.

As to `CCOC(=O)c1c(C)nc(-c2ccccc2)nc1NC(=O)C(C)C`, the Potency result is “inactive”.

For `COCc1cc(C)nc(SCC(=O)Nc2cccc(C)c2)c1C#N`, the Potency was 22.4 µM (active).

Turning to `COC(=O)CSc1nc(C2CC2)nc2ccccc12`, the Potency result was “inactive”.

For `CCN1C(=O)N[C@@H](c2ccccc2)C(C(=O)OC)=C1C`, the Potency entry is “inactive”.

Consider `CCCCCCCC/C=C\CCCCCCCC(=O)OC[C@H](CO)OC(C)=O`, for which the Potency result is “inactive”.

As to `COC/C=C/C1=CC2=CC(=O)C(C)(OC(=O)CCC(=O)OC)C(=O)C2=CO1` (configuration not stated), the Potency result was “inactive”.

Consider `CCCCC/C=C\CC1OC1CCCCCCCC(=O)O` (configuration not stated), for which the Potency result was “inactive”.

For the molecule `COC(=O)C(C(=O)OC)C1c2ccccc2C=C(C2CC2)N1C(=O)OC` (configuration not stated), the Potency result is “inactive”.

Take `NNc1nnc(NN)c2ccccc12`: the Potency entry was “inactive”.

With `CCOC(=O)c1c(NC(=O)CSc2nnc(Cc3csc(N)n3)n2C)sc(C)c1C`, the Potency result was “inactive”.

Take `CCOC(=O)c1c(-c2ccc(C)cc2C)csc1NC(=O)CSc1nnnn1C`: the Potency entry is “inactive”.

In the case of `COc1cccc([C@@H]2Oc3ccc(Br)cc3C(=O)[C@H]2OC(=O)NCCc2ccc(OC)c(OC)c2)c1`, the Potency entry was “inactive”.

On to `COC(=O)c1sc(=S)n(-c2ccccc2)c1N`, for which the Potency result was “inactive”.

Regarding `COc1cccc(-n2c(=S)[nH]c3c(oc4ccccc43)c2=O)c1`, the Potency was 12.6 µM (active).

Take `Brc1ccc(C2=NCCC(c3ccccc3)O2)cc1` (configuration not stated): the Potency entry is “inactive”.

As to `COC(=O)C1=C(C(=O)OC)[C@@H]2N(C)c3ccccc3[C@@]23C[C@@H](C(=O)OC)N(S(=O)(=O)c2ccc(Br)cc2)C3=N1`, the Potency result was “inactive”.

With `CCOC(=O)Cn1c(N)c(C(=O)OC)sc1=S`, the Potency entry is “inactive”.

For the molecule `Cc1ccccc1-c1ccc(C(=O)O)s1`, the Potency result was “inactive”.

As for `NC(=O)c1sc(-c2ccsc2)cc1N`, the Potency entry was “inactive”.

For `O=C(CSc1nc(C2CC2)nc2ccccc12)Nc1ccc2c(c1)OCCO2`, the Potency entry was “inactive”.

Regarding `Cc1ccccc1OC/C(O)=C(\C#N)c1nc2ccccc2[nH]1`, the Potency was 12.6 µM (active).

As to `CC(N)(C(=O)O)c1ccc(-c2nn[nH]n2)cc1` (configuration not stated), the Potency result was “inactive”.

As for `Cc1nc(SCC(=O)Nc2cc(C)on2)c2c3c(sc2n1)CCCC3`, the Potency is 10 µM (active).

Turning to `CCCCC/C=C\C/C=C\CCCCCCCCCC(=O)O`, the Potency entry is “inactive”.

For the molecule `CCCCCCCC1=Cc2ccc(F)cc2C(C(C(=O)OC)C(=O)OC)N1C(=O)OC` (configuration not stated), the Potency entry is “inactive”.

For the molecule `CCOC(=O)c1c(C)[nH]c2c1-c1ccccc1C(=O)C2=O`, the Potency result was “inactive”.
